In the library only some 3.3% were active in any assay of this set; here they are far more common.
WRN inhibitor = qHTS for Inhibitors of WRN Helicase; AID 651768, 2012; Potency, µM (doses to about 114 µM), inactives show at the highest dose activity change, negative = inhibition, actives largely listed as inhibitors; Bifunctional 3'-5' exonuclease/ATP-dependent helicase WRN (Homo sapiens), Q14191; 360,000 compounds, 0.46% hits; WRN helicase unwinding, fluorescent forked duplex, kinetic; also: potency is read from the fitted curve at half-maximal effect; nearly all actives have a fitted effect of over 55% in size
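Enzyme (20 nM final) and test compound sit together 15 min at room temperature before substrate addition. Substrate is a single-forked duplex oligonucleotide (100 nM) labelled with fluorophore and quencher, with 2 mM ATP; helicase unwinding raises red fluorescence, read kinetically.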
USP2a inh = qHTS Assay for Inhibitors of Ubiquitin-specific Protease USP2a Using CHOP2 as the Reporter; Ubiquitin carboxyl-terminal hydrolase 2 (Homo sapiens), O75604; USP2 core, Ub-CHOP2 coupled fluorogenic reporter, 485/531; Potency, µM (highest dose often 38.3 µM), for inactives: at the top dose activity change, negative = inhibition, usual class: inhibitors; 330,000 compounds, 0.01% hits;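 also: potency is read from the fitted curve at half-maximal effect; plate controls were DMSO wells for no effect and full inhibition by NEM control for full effect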
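Deubiquitinase activity read as fluorescence (485/531 nm) after Ub-CHOP2 cleavage activates the enterokinase reporter on its substrate; USP2 core 10nM, Ub-CHOP2 and substrate 25nM each, 30min compound preincubation then 60min RT; data normalized to NEM, curves fitted.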
PI5P4Ka inh = qHTS for Inhibitors of phosphatidylinositol 5-phosphate 4-kinase (PI5P4K) | Phosphatidylinositol 5-phosphate 4-kinase type-2 alpha (Homo sapiens), P48426 | PI5P4Kalpha enzyme, ADP-Glo luminescence, 60 min; stronger effect = lower value | max response, % | 330,000 compounds, 1.2% hits | AID 652105, 2013; active = max response of -50% or lower; inconclusive = between -30% and -50%; inactive = -30% or higher; also: value at the top dose of about 77 µM
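Quantitative HTS of the MLSMR library against PI5P4Kalpha with substrate. ATP added last at 5 microM final; room temperature, 60 minutes. Remaining ATP depleted, ADP converted and read as luminescence.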
USP1-UAF1 inh = Inhibitors of USP1/UAF1: Primary Screen. 390,000 compounds, 0.23% hits. AID 743255, 2014. Potency, µM (series often up to 57.1 µM), for the others: at the top dose activity change, negative = inhibition, usual class: inhibitors. recombinant USP1/UAF1, Ub-Rhodamine cleavage fluorescence; also: potency is read from the fitted curve at half-maximal effect; nearly all actives have a fitted effect of over 60% in size
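Step one: compound is pinned into 1nM USP1/UAF1 in HEPES pH 7.8 buffer with TCEP. Step two: 15 min room-temperature incubation. Step three: Ub-Rho (150nM final) starts cleavage, tracked by fluorescence over six one-minute reads.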
PLK1 PBD block = qHTS for Inhibitors of PLK1-PDB (polo-like kinase 1 - polo-box domain): Primary Screen | Serine/threonine-protein kinase PLK1 (Homo sapiens), P53350 | Plk1 PBD binding of FITC phosphopeptide, fluorescence polarization | Potency, µM, inactives show max response, negative = inhibition, most hits filed as inhibitors | 360,000 compounds, 2.8% hits | AID 720504, 2013; also: potency is read from the fitted curve at half-maximal effect; series mostly up to about 57 µM; nearly all actives have a fitted effect of over 65% in size
Target sequence (P53350 whole entry, looked up, the tested form may be a part): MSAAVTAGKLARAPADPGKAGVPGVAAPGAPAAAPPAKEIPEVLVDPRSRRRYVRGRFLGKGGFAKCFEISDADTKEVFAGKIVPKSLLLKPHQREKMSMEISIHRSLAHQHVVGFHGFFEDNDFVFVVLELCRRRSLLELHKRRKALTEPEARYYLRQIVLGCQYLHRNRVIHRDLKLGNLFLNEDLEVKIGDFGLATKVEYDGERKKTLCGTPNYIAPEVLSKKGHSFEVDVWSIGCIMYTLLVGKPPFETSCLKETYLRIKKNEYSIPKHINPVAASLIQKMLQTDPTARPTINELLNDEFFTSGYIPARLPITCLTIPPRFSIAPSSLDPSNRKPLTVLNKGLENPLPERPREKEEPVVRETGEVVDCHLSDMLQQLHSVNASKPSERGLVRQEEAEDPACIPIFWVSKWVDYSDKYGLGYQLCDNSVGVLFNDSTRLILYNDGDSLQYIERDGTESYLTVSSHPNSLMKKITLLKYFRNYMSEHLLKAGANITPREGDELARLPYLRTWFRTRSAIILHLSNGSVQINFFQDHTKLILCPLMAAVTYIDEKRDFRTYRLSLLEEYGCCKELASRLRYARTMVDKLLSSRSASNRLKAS
The depositor's hits bear a star; ? = inconclusive; nt = no result given; [ ] = dose if it differs, or a comment. Unless noted, calls follow the shape of the dose curve; as a rule, active = well fitted curve in the direction sought with a large enough effect; inconclusive = small, poorly fitted or top-dose-only effect, or another doubt; inactive = no such curve, though single readings can be large; an effect the other way counts as inactive or inconclusive. Unless noted, % is scaled to controls: 0 for no effect and ±100 for the full control effect.

SMILES	WRN inhibitor	USP2a inh	PI5P4Ka inh	USP1-UAF1 inh	PLK1 PBD block
Cc1cc(NC(=O)CSc2nnc(-c3ccccc3)n2C)no1	9.1%	4.1%	-1.9	-11.3%	23.8µM*
CCCCOc1ccc(C(=O)Nc2ccc3c(c2)CCCN3S(=O)(=O)c2ccc(C)cc2)cc1	nt	nt	nt	-10.8%	nt
O=C(O)c1cccnc1SC1CC(=O)N(Cc2ccccc2)C1=O (stereo not given)	13.6%	1.2%	?	1.2%	3.77µM*
Cc1ccc(C(=O)NCC(=O)OCC(=O)/C=C2\N(C)c3ccccc3C2(C)C)cc1C	-5.8%	1.5%	-17.2	?	29.9µM*
Cc1c(C)c2c(OCC(=O)NCC(=O)NCC(=O)O)cc3c(c2oc1=O)CCC(C)(C)O3	-34.5%	-1.2%	-5.0	-25.7%	11.9µM*
CN(C)S(=O)(=O)c1ccc(=S)[nH]c1	-5.1%	-1.7%	0.5	-2.8%	23.8µM*
Cc1cccc2c(N=O)c(O)[nH]c12	-11.3%	0.0%	-58.8*	-27.9%	3.77µM*
COc1cc(C(c2c(C)[nH][nH]c2=O)c2c(C)[nH][nH]c2=O)cc([N+](=O)[O-])c1O	-31.1%	-0.8%	-60.4*	?	26.7µM*
O=C(CSCc1ccc(Cl)cc1Cl)Nc1ccccc1C(=O)Nc1ccc(C(=O)O)cc1	-6.1%	0.5%	-2.6	-19.5%	-9.0%
Cc1ccc(C(=O)O)cc1-c1ccc(/C=C2\SC(=O)N(CC(=O)Nc3ccccc3)C2=O)o1	?	1.9%	-56.3*	?	?
COc1ccc(/C=C2/C(=O)N(c3ccccc3)N=C2C)cc1Br	-17.3%[11.6 µM]	1.6%	4.3	-24.8%	2.12µM*
CCC(=O)N1c2nc(C(C)C)nn2C2(CCCCC2)[C@@H]2CCCC[C@@H]21	nt	nt	nt	-11.4%	nt
Brc1cccc(-c2nnc(-c3ccccc3)o2)c1	-9.3%	-4.2%	5.1	5.4%	-5.9%
CC(=O)c1ccc(NC(=O)CSc2nc3nn(-c4ccccc4)c(=O)c-3c3n2CCCCC3)cc1	-4.0%	nt	-5.2	-13.1%	-5.4%
O=C(O)c1ccc(COc2ccc3ccccc3c2/C=C2/NC(=O)N(c3ccccc3)C2=O)cc1	-29.2%	-2.2%	nt	-3.2%	-18.2%
O=C(CC1NCCNC1=O)Nc1ccc(F)c(Cl)c1 (stereo not given)	nt	nt	nt	-3.4%	nt
Cc1ccc(SCc2cc(=O)c3c(=O)n(-c4ccccc4)[nH]c3[nH]2)cc1	?	?	-61.8*	0.5%	-27.2%
CCOC(=O)c1sc(=S)n(C)c1NC(=O)c1cccc(Br)c1	?	1.4%	-26.7	-2.6%	10.6µM*
COc1ccc(/C=N/n2cnc3c([nH]c4ccc(Br)cc43)c2=O)cc1CN1CCOCC1	0.9%	-0.3%	-7.6	-16.6%	-2.2%
O=C1C(C2=C(O)c3ccccc3C2=O)=Nc2ccccc21	-26.4%	-5.7%	nt	14.1µM*	?
CCOC(=O)c1c(C)[nH]c(C(=O)CSc2nnc(C3CC3)n2N)c1C	3.3%	0.0%	-21.9	-19.8%	23.8µM*
Cc1nnc(NC(=O)CSCc2cc(=O)c3ccc(C)c(C)c3[nH]2)s1	nt	nt	nt	1.6%	nt
COc1ccc(NC(=O)CC(C)=O)c(OC)c1	-1.2%	15.1%	-64.4*	-12.0%	-8.8%
CCn1c(SCC(=O)Nc2ccccc2Br)nnc1-c1cnccn1	6.9%	5.5%	-5.2	-19.1%	21.2µM*
O=c1cc(/N=C/c2coc3c(ccc4ccccc43)c2=O)[nH]c(=S)[nH]1	-4.3%	1.0%	-74.8*	-22.8%	-24.0%
SMILES	WRN inhibitor	USP2a inh	PI5P4Ka inh	USP1-UAF1 inh	PLK1 PBD block
CC1(C)Cc2c(C#N)c(SCC(=O)c3ccccc3)nc(N3CCOCC3)c2CS1	-8.9%	-7.0%	9.9	-28.3%	29.9µM*
COc1ccc(S(=O)(=O)Nc2cccc(-c3ccc4nncn4n3)c2)cc1	-11.3%	0.6%	-7.0	-14.1%	-6.1%
Cc1[nH][nH]c(=O)c1C(c1ccc(Cl)cc1)c1c(C)[nH][nH]c1=O	2.2%	-1.2%	-0.4	1.5%	29.9µM*
COc1ccc(CC(=O)N(C)CC(=O)Nc2ccccc2SC)cc1	8.7%	-1.6%	1.5	-19.3%	23.8µM*
O=C1C=C(Nc2cccnc2)c2ccccc2C1=O	-21.3%	nt	3.0	14.1µM*	-11.9%
CCCCCn1c(-c2ccc(OC)c(OC)c2)nc2ccccc21	nt	nt	nt	-11.2%	nt
CCC1CN(C(=O)C2CCN(S(=O)(=O)c3c(C)noc3/C=C/c3ccccc3F)CC2)c2cc(Cl)ccc2O1 (stereo not given)	nt	nt	nt	-26.3%	nt
S=c1[nH]nc(Nc2cccc3ccccc23)s1	?	1.4%	-73.8*	4.6%	?
CCOc1cc(/C=C2\SC(=S)N(NC(=O)c3cccnc3)C2=O)ccc1O	56.2µM*	-0.8%	-7.2	-15.0%	36.3%
COc1cccc(C(=O)NCC(c2ccc(N(C)C)cc2)N2CCc3ccccc32)c1 (stereo not given)	nt	nt	nt	8.2%	nt
CCOC(=O)c1c(S(=O)(=O)N2CCC(C(=O)Nc3ccc(C)cn3)CC2)c(C)n(C)c1C	nt	nt	nt	-16.0%	nt
Nc1cc(S(=O)(=O)N2CCCCC2)ccc1N1CCCCC1	-1.2%	1.0%	7.0	-11.0%	-0.9%
COc1cccc(-c2nc(CS(=O)(=O)CC(=O)Nc3cccc(C(C)=O)c3)c(C)o2)c1	2.3%	0.3%	-8.2	-13.1%	23.8µM*
N#Cc1c2c(c(-c3ccccc3Cl)[nH]c1=S)CCCC2	-14.7%	1.3%	?	-4.1%	16.8µM*
CNc1ncnc2ccc(-c3c(C)noc3C)cc12	nt	0.7%	nt	nt	nt
CCOc1ccc(NC(=O)Cn2nc3c(cc2=O)CC(C)CC3)cc1 (stereo not given)	nt	nt	nt	-14.0%	nt
CCCc1nc2sc3c(c2c(=O)[nH]1)CCCC3	9.7%	-5.0%	-9.2	-5.9%	26.7µM*
COc1ccc(OCCn2cc(/C=N/NC(=O)c3ccncc3)c3ccccc32)cc1	-8.4%	-5.3%	-2.4	-7.6%	3.8%
Clc1ccccc1-c1nnn(Cc2ccc(-c3nn[nH]n3)cc2)n1	-22.3%	-0.3%	4.8	-11.7%	26.7µM*
Cc1cccc(/C=N/n2c(COc3ccccc3)n[nH]c2=S)c1	-7.4%	0.2%	-1.4	1.1%	23.8µM*
COC(=O)N1CCc2c(sc(NC(=O)C3COc4ccccc4O3)c2C(N)=O)C1 (stereo not given)	-32.0%	-2.5%	-27.0	-2.5%	10.6µM*
Cc1cccc(-c2nnc(C3CCN(S(=O)(=O)c4cccc(Cl)c4)CC3)o2)c1	nt	nt	nt	-7.3%	nt
O=C1NC(=O)/C(=C/c2cccc3ccccc23)S1	-10.4%	-0.7%	-27.9	-5.7%	26.7µM*
Cc1ccnc(SCC(=O)c2ccc([N+](=O)[O-])cc2)n1	-1.9%	1.7%	-4.7	-0.5%	-18.4%
CCc1cccc(NC(=O)CCn2c(=O)c3cccn3c3cccnc32)c1	nt	nt	nt	-5.6%	nt
O=C(CSc1n[nH]c(-c2ccccc2)n1)NCCc1ccccc1	nt	nt	nt	-8.7%	nt
